Assay results reported in PubChem BioAssay AID602350 (Broad Institute, 2012).
Potency and affinity values are given separately. Calls of active or inactive are those of the source.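 The calls were made as follows: active = absorbance falls by 30% or more versus neutral controls, with a potency fitted within twice the top valid dose; inconclusive = no clear call, values can overlap the other calls; inactive = change opposite to expected direction, plus the rest.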

Each molecule was assayed against Protein disulfide-isomerase (Homo sapiens) (UniProt P07237) (assay: PDI inhibitors, insulin aggregation turbidity, dose response, biochemical, absorbance, cherry-picked samples (AID 602350)). Conditions: recombinant PDI insulin aggregation, absorbance 650 nm, 90 min; series mostly up to 19.5 µM.
Protein disulfide-isomerase (Homo sapiens), sequence (P07237 whole entry, looked up): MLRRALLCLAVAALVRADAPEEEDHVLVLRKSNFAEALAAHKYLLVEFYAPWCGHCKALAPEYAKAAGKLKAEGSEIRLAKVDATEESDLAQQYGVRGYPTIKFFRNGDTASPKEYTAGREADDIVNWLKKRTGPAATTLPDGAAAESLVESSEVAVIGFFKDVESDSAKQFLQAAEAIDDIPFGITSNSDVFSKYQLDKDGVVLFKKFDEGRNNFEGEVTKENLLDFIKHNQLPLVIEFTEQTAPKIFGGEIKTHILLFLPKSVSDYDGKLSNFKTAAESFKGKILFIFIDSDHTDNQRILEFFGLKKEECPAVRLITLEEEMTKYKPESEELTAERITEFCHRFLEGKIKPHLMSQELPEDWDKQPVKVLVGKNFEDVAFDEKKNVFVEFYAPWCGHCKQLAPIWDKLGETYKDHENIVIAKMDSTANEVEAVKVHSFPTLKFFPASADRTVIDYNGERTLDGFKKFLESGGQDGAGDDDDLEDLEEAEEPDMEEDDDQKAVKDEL

| SMILES | outcome |
| --- | --- |
| CCS(=O)(=O)c1ccc2oc(SCC(=O)NC(C)C3CC4CCC3C4)nc2c1 (centres undefined) | inactive |
| Cc1cccc(NC(=S)NCC23C=CC(O2)C2C(=O)N(c4ccc(Cl)cc4)C(=O)C23)c1 (centres undefined) | inactive |
| O=C(NC(=S)Nc1cccc(NC(=O)c2ccccc2)c1)c1cccc([N+](=O)[O-])c1 | inactive |
| CC1(c2ccc3ccccc3c2)NC(=O)N(CC(=O)Nc2cccc(S(=O)(=O)N3CCOCC3)c2)C1=O (centres undefined) | inactive |
| Cc1cc(C)cc(CC(=O)N2CCC2(C)C(=O)NS(=O)(=O)c2ccc(Br)cc2)c1 (centres undefined) | inactive |
| CCOc1cc(/C=C/C(=O)c2ccc(O)cc2)ccc1OCC(=O)N(C)C | inactive |
| C[C@@H]1CN([C@H](C)CO)C(=O)Cc2cc(NC(=O)Nc3ccccc3)ccc2O[C@@H]1CN(C)Cc1ccccc1 | inactive |
| O=C(Nc1ccc(Br)cc1F)c1cccnc1 | inactive |
| Cc1cc(C)c2c(=O)n3c(nc2c1)C(Cc1ccc(O)cc1)NC(=O)c1cccnc1-3 (centres undefined) | inactive |
| COc1ccc(Oc2ccc(/C=C/C(=O)c3ccc(O)cc3)cc2[N+](=O)[O-])cc1 | inactive |
| CCOC(=O)c1c(CN2CCN(Cc3ccccc3)CC2)n(C)c2cc(Br)c(OC)cc12 | inactive |
| C[C@]12CC[C@H]3C(=CCc4cc(O)ccc43)[C@@H]1CCC2=O | inactive |
| COc1ccccc1NS(=O)(=O)c1ccc(C)c(C(=O)NCC2(N(C)C)CCCCC2)c1 | inactive |
| O=C(NCCCN1CCOCC1)C(Sc1ccccc1)c1ccccc1 (centres undefined) | inactive |
| COc1ccc(/C(C)=N/NC(=O)CNC(=O)c2cccs2)cc1 | inactive |
| CCOC(=O)c1c(CN(CC)CC)n(C)c2cc(Br)c(O)cc12 | inactive |
| CCc1nc2ccc(C(=O)N(CC)CC(=O)Nc3c(F)cccc3F)cc2nc1CC | inactive |
| CCC(=O)N1CCc2cc(S(=O)(=O)CCC(=O)NCc3ccco3)ccc21 | inactive |
| CC(O)(c1cccnc1)c1nc(-c2cc(F)cc(F)c2)cs1 (centres undefined) | inactive |
| Cc1cc2c3c(c1)C1(C(=O)N3C(C)(C)CC2C)C(C#N)=C(N)Oc2n[nH]c(C)c21 (centres undefined) | inactive |

| SMILES | outcome |
| --- | --- |
| C[C@@H]1CN([C@@H](C)CO)C(=O)c2cccc(NS(C)(=O)=O)c2O[C@@H]1CN(C)Cc1ccc(Oc2ccccc2)cc1 | inactive |
| CC[C@]12c3[nH]c4cc(-c5ccco5)ccc4c3CCN1C(=O)[C@@H](CC(=O)NCC13CC4CC(CC(C4)C1)C3)C[C@@H]2C(=O)N1CCN(C(=O)c2ccco2)CC1 | inactive |
| Nc1ccc(C(=O)NN2C(=O)[C@H](Cl)C2c2ccc(Cl)cc2)cc1 (some centres undefined) | inactive |
| CN(C)C(=O)CSc1n[nH]c(-c2ccco2)n1 | inactive |
| COC(=O)C(Cc1ccc(O)cc1)N1Cc2ccccc2C1=O (centres undefined) | inactive |
| COc1ccc(C2c3ccc(O)cc3Oc3ncn4nc(-c5cccnc5)nc4c32)cc1OC (centres undefined) | inactive |
| O=C(/C=C/c1ccc(N2CCCCC2)c([N+](=O)[O-])c1)c1ccc(O)cc1 | inactive |
| COc1cc(C(=O)N2CCN(C/C=C/c3ccccc3)CC2)cc(OC)c1OC | inactive |
| Cc1nn(CC(=O)NCC2CCCO2)c(C)c1[N+](=O)[O-] (centres undefined) | inactive |
| COc1ccc(OCCN2CCC(C(=O)NC(c3ccsc3)c3ccccc3C)CC2)cc1 (centres undefined) | inactive |
| Cc1c(O)ccc2c(CN3CCN(Cc4ccccc4)CC3)cc(=O)oc12 | inactive |
| Cn1nnnc1SCC(=O)Nc1cc(C(F)(F)F)ccc1N1CCOCC1 | inactive |
| COc1cc(C2C(C#N)=C(N)Oc3cc(O)ccc32)cc(OC)c1OC (centres undefined) | inactive |
| O=C(C[C@H]1C[C@H](C(=O)N2CCCCC2)[C@@]2(CCc3ccccc3)c3[nH]c4cc(-c5ccco5)ccc4c3CCN2C1=O)NCCC1=CCCCC1 | inactive |
| Cc1c(-n2cc(C(=O)c3cc(Br)ccc3O)cc(C#N)c2=O)c(=O)n(-c2ccccc2)n1C | inactive |
| Cc1nnc(SCc2cc(=O)oc3cc(O)ccc23)n1Cc1ccccc1 | inactive |
| COc1cc(C(C)=O)ccc1OCC(=O)NCCCn1nc(C)cc1C | inactive |
| CN(C)S(=O)(=O)c1ccc(C(=O)Nc2ccc3nc(N4CCOCC4)sc3c2)cc1 | inactive |
| COc1ccccc1NC(=O)c1ccc(NC(=O)COC(=O)c2cccnc2Cl)cc1 | inactive |
